The source of these data is ChEMBL document CHEMBL3988442, “University of Dundee, Small-Polar-MMV Screening Library” (2021).

Set-up in all cases: scale not given: direction of the effect not stated beside the values
The target of test [1] is Protein translocase subunit SecA (Escherichia coli (strain K12)) (UniProt P10408). In words: Assay to Identify E. coli SecA ATPase Inhibitors. Type of test: functional. The note with it: 30 µM.
Test [2] has as its target T1, Ubiquitin-activating enzyme e1, putative (Leishmania donovani (strain BPK282A1)) (UniProt E9BSI1).
T1 sequence (whole entry): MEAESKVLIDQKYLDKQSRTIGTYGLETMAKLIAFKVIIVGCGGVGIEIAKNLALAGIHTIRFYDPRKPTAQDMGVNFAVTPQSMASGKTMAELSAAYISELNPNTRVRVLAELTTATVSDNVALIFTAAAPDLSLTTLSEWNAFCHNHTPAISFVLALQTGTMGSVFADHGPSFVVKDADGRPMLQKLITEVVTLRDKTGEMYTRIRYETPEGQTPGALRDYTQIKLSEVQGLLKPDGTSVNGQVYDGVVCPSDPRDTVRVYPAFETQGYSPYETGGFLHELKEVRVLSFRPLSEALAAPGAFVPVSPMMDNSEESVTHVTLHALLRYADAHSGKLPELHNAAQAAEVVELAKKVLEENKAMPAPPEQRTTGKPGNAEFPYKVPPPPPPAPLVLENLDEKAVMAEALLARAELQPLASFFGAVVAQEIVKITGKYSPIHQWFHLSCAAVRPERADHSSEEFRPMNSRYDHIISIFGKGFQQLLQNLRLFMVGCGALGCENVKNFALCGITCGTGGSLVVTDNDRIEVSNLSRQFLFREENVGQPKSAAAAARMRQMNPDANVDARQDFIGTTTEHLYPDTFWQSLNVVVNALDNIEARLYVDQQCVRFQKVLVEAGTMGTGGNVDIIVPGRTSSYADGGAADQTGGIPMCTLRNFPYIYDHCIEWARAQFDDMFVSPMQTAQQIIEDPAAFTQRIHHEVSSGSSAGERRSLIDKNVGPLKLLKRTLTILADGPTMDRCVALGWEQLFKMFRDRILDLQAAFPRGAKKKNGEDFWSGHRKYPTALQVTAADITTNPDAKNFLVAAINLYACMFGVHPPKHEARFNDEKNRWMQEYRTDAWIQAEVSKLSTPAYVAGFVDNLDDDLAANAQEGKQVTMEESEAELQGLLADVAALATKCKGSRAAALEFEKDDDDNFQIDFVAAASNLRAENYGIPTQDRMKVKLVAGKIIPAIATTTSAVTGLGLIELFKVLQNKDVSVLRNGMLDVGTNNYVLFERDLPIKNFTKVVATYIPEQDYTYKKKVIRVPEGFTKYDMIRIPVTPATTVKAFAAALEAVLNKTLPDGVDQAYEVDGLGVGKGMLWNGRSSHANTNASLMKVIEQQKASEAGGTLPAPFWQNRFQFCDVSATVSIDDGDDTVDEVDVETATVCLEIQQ
Put plainly: Leishmania donovani Ubiquitin Activating Enzyme (LdE1). Type of test: functional. The note with it: 30 µM.

Test [3] has as its target AMP-activated protein kinase, AMPK (Homo sapiens) (UniProt P54646+O43741+P54619+Q9UGJ0+Q9Y478+Q13131+Q9UGI9). In words: AMP-dependent Kinase enzyme assay. An in vitro enzyme assay that detects ADP turnover that is directly proportional to AMPK activity. This uses naive AMPK that is activated during the assay with MK-8722. Type of test: functional. The note with it: 30 µM.

Test [4] concerns the target Sialic acid-binding Ig-like lectin 9 (Homo sapiens) (UniProt Q9Y336). In words: Hs-Siglec9 ALPHAscreen SOP 20170721. As to conditions: 10 µM.
The next test concerns Trypanosoma cruzi. Put plainly: Trypanosoma cruzi phosphomannomutase and mannose-1-phosphate guanylyltransferase assay. Type of test: functional. As to conditions: 10 µM.
Test [5] addresses T2, Arginase-2, mitochondrial (Homo sapiens) (UniProt P78540).
T2 sequence (whole entry): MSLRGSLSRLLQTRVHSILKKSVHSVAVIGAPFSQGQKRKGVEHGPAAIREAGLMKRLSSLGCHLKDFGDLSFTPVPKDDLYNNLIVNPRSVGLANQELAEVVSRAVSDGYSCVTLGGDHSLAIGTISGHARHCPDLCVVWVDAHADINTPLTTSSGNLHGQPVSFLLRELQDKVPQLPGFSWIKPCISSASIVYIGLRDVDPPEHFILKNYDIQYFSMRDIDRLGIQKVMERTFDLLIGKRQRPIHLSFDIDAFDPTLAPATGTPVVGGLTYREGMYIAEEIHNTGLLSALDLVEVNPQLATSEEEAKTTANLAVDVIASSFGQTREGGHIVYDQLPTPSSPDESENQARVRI
In words: in vitro enzyme assay to detect the production of urea directly proportional to the activity of Arginase II. Note: in the data most compounds retested in dose-response had high values. Type of test: functional. The note with it: 33.3 µM.

For test [6], the target named is T3, Proteasome subunit beta (Trypanosoma cruzi) (UniProt O96673).
T3 sequence (whole entry): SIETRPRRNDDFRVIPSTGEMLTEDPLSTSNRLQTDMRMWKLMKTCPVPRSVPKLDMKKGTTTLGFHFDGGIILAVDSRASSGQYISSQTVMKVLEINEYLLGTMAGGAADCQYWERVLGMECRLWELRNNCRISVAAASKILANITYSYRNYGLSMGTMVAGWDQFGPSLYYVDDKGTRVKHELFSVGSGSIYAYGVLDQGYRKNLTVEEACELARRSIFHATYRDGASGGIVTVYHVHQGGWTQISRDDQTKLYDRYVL
Put plainly: Trypanosoma cruzi proteasome chymotrypsin-like activity (TcProtChymo) assay. Note: in the data most compounds retested in dose-response had high values. Type of test: functional. As to conditions: 9.37 µM.

A further test is filed under the species Homo sapiens. In words: To identify inhibition of the IFN signalling (Jak-Stat) pathway via expression of an eGFP reporter gene under the control of an IFN-stimulated response element (ISRE) containing MxA promoter. Type of test: functional. As to conditions: 30 µM. (Reporter assays use an easily measured gene product as a stand-in for the process of interest.)

The target of test [7] is T4, Tyrosyl-tRNA synthetase, putative (Trypanosoma cruzi (strain CL Brener)) (UniProt Q4DSP6).
T4 sequence (whole entry): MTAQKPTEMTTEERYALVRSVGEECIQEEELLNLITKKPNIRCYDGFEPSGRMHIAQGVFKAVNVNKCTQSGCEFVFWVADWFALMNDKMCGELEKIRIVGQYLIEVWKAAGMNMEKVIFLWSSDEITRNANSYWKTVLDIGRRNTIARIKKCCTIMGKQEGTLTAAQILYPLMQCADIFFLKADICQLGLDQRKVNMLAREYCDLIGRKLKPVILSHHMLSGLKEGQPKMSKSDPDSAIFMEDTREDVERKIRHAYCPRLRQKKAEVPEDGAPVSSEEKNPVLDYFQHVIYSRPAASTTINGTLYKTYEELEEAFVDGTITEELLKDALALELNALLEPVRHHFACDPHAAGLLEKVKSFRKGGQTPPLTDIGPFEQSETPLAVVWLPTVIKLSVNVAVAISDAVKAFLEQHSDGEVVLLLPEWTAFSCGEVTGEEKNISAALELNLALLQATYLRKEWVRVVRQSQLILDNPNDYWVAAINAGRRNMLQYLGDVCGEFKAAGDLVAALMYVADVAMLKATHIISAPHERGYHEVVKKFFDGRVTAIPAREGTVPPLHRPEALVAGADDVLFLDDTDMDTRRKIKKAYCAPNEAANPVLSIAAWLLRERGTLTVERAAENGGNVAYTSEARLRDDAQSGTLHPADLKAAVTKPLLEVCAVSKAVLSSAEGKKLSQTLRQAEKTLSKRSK
In words: Trypanosoma cruzi tyrosyl tRNA synthetase (TcYRS) _High Tyrosine SOP. Note: in the data most compounds retested in dose-response had high values. The note with it: 30 µM. Type of test: functional.

In test [8] the target is T4, Tyrosyl-tRNA synthetase, putative (Trypanosoma cruzi (strain CL Brener)). Put plainly: Trypanosoma cruzi tyrosyl tRNA synthetase (TcYRS) SOP. Type of test: functional. As to conditions: 30 µM.
For test [9], the target named is Chromo domain-containing protein 1 (Saccharomyces cerevisiae (strain ATCC 204508 / S288c) (Baker's yeast)) (UniProt P32657). In words: ScCHD-1 Enzyme Inhibition Assay. Note: in the data most compounds retested in dose-response had high values. As to conditions: 30 µM. Type of test: functional.

For some of these results: Results with a measured potency or affinity are listed apart.

Sequence of Protein translocase subunit SecA (Escherichia coli (strain K12)) (P10408 whole entry): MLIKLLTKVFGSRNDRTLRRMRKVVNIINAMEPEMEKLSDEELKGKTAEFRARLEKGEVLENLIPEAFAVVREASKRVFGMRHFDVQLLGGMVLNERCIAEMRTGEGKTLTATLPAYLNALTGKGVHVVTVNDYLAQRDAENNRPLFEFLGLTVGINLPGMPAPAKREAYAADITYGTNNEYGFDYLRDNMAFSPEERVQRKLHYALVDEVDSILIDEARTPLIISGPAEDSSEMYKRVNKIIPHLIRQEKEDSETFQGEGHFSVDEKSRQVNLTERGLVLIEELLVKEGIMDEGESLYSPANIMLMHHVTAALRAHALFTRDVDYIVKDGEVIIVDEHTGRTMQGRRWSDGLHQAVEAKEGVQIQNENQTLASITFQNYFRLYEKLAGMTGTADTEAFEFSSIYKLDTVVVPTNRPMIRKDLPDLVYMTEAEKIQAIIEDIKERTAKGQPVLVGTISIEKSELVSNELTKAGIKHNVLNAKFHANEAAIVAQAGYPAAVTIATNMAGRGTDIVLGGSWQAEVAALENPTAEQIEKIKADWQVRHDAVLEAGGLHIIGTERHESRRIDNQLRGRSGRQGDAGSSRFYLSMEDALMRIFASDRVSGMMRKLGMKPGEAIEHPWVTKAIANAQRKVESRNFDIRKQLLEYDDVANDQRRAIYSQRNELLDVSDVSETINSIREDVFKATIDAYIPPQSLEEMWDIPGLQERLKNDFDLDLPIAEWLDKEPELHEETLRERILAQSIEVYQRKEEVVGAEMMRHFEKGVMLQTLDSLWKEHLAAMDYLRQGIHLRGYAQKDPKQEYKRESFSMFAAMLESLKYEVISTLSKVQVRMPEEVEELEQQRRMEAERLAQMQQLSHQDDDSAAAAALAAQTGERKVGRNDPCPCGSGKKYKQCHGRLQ
Sequence of Chromo domain-containing protein 1 (Saccharomyces cerevisiae (strain ATCC 204508 / S288c) (Baker's yeast)) (P32657 whole entry, the tested form may be a part): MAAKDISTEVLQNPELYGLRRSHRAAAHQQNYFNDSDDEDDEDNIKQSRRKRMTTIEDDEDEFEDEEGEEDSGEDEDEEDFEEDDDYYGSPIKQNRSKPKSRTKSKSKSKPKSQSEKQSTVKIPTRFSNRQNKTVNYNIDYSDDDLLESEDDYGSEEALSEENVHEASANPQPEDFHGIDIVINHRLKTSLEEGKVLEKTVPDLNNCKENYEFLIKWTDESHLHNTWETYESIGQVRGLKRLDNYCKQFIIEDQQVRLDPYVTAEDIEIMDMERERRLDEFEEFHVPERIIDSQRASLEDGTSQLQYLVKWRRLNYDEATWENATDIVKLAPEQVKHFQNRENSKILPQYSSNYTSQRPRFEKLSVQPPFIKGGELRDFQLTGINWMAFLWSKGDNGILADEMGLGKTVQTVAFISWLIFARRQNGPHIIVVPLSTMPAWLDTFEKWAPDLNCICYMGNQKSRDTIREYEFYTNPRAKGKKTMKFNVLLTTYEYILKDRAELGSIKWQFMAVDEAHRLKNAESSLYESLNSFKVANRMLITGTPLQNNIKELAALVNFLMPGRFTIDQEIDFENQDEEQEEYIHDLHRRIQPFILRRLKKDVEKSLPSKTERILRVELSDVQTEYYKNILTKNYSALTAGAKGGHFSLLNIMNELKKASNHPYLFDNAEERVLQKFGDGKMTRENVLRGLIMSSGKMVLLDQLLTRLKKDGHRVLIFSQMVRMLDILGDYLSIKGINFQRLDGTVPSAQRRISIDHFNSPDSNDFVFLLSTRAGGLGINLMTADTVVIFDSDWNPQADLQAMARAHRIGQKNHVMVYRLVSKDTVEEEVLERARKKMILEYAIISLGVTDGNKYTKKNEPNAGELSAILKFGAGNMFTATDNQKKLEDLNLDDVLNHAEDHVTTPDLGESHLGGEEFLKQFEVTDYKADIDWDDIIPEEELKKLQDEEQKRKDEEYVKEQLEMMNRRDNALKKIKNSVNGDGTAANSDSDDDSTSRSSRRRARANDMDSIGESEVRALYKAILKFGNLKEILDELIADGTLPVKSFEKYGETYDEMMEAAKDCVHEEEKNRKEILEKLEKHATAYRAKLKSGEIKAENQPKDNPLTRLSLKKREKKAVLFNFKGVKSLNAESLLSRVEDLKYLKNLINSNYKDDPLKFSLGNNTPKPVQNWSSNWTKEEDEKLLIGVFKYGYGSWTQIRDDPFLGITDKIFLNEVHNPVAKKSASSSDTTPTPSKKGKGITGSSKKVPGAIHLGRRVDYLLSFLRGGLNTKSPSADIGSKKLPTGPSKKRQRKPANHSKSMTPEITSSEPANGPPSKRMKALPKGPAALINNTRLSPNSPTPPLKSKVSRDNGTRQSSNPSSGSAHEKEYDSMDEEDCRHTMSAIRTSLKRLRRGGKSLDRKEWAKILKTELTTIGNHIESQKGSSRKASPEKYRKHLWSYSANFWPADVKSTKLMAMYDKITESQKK
Sequence of Sialic acid-binding Ig-like lectin 9 (Homo sapiens) (Q9Y336 whole entry): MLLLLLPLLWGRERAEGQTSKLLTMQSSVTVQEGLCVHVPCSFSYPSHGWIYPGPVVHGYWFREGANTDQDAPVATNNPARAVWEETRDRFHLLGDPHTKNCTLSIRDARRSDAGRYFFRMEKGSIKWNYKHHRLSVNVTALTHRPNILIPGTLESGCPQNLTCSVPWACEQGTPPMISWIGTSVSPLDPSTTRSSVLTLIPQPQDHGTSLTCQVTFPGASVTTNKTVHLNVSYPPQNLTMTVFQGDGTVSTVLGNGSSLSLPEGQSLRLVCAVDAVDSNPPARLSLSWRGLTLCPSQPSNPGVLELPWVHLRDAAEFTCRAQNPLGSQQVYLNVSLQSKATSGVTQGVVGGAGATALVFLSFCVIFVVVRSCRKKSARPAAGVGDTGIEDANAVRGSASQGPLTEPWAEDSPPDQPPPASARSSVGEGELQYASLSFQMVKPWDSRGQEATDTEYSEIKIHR

Turning to `CN(C)C(=O)NC[C@H]1OC[C@@H]2CCN(Cc3ccoc3)C[C@@H]21`, the Percent Effect was 2.83% in test [1]; 2.67% in [2]; 24.1% in test [3]; -3.37% in test [4]; -5.41% with Trypanosoma cruzi; -66.8% in test [5]. Also, the Percent Effect in test [6] is 8.38%; in the test listed under Homo sapiens, 36.1%; in [7] it was 3.12%; in test [8], 10%; in test [9], -4.56%.
As for `COCc1ccc(CNC(=O)C2=NN(c3ccccc3)C(=O)CN2)cc1`, the Percent Effect in [1] is -0.976%; in test [2], 5.41%; in test [3], 6.06%; in [4], -1.63%; with Trypanosoma cruzi, -9.09%; in test [5], 1.24%. For the same compound, the Percent Effect in [6] is 14%; in the test listed under Homo sapiens it was 53.6%; in test [7] it was 3.23%; in test [8], 13.6%; in test [9], -4.43%.
As to `Cc1noc(C)c1C(=O)N(C)Cc1nc(-c2ccccn2)no1`, the Percent Effect is -7.17% in [1]; 2.67% in test [2]; -0.593% in test [3]; 19% in test [4]; 2.43% in the test on Trypanosoma cruzi; 4.69% in [5]. Moreover, the Percent Effect in [6] is 4.53%; in the test listed under Homo sapiens it was -1.43%; in [7], 4.92%; in [8] it was 11.1%; in test [9], -3.45%.
Consider `NC(=O)C1CCN(Cn2nc(-c3ccccc3)oc2=O)CC1`, for which the Percent Effect in test [1] was -1.26%; in test [2], 15.6%; in test [3] it was 6.06%; in test [4], 6.43%; in the test with Trypanosoma cruzi, 1.08%; in [5] it was -56.5%. Further, the Percent Effect in [6] is 20.3%; in the test filed under Homo sapiens, 2.82%; in test [7], 4.3%; in test [8] it was 16.1%; in [9], -5.92%.
As to `CN1CC(=O)N(c2cccc(F)c2)CC12CCN(S(C)(=O)=O)C2` (stereo not drawn), the Percent Effect in test [1] is -4.45%; in [2], 10.8%; in test [3] it was 2.57%; in test [4] it was 0.944%; in the test with Trypanosoma cruzi, -1.07%; in test [5] it was 3.5%. In addition, the Percent Effect was 18.8% in [6]; -6.25% in the test filed under Homo sapiens; 4.32% in test [7]; 10.3% in test [8]; -1.22% in test [9].
On to `CN(Cc1cn2c(n1)CN(CC1CC1)CC2)Cc1ccco1`, for which the Percent Effect in test [1] was -3.08%; in test [2] it was 8%; in test [3] it was 16.6%; in [4], 0.972%; in the test on Trypanosoma cruzi, -3.35%; in test [5] it was 0.233%. The Percent Effect is 1.5% in [6]; 8.85% in the test filed under Homo sapiens; 7.45% in test [7]; 8.97% in test [8]; -4.14% in [9].
In the case of `O=C(c1cc(Cl)c2c(c1)OCO2)N1CCN(c2ccccn2)CC1`, the Percent Effect in [1] is -2.8%; in test [2], 5.48%; in [3], -6.15%; in [4], 5.68%; with Trypanosoma cruzi, 1.37%; in [5], 3.64%. For the same compound, the Percent Effect in test [6] is 16.1%; in the test filed under Homo sapiens it was 14.1%; in [7], 7.53%; in test [8], 15%; in test [9] it was -12.5%.
As to `Cc1nc(CCNC(=O)NC2CCN(c3ncccn3)CC2)cs1`, the Percent Effect in [1] is -1.83%; in test [2], 11%; in [3], -4.69%; in test [4], 4.09%; in the test with Trypanosoma cruzi, 1.19%; in test [5], -1.6%. Further, the Percent Effect amounted to 16% in [6]; 22.2% in the test listed under Homo sapiens; 11.5% in [7]; 21% in test [8]; 0.13% in test [9].
